Shiga inhibitor = inhibitors of Shiga toxin in Vero cells; Vero cells, Shiga toxin protein synthesis inhibition reporter; inhibition, % at 38.7 µM; hit rate 9.2% among 290,000; AID 2315; in the data active = inhibition mostly above about 28%, no sharp cut-off; inactive = mostly below about 43%; note: 0% is about no effect
Pf growth 96h = P. falciparum growth inhibition at 96 hour, primary screen for plastid delayed-death inhibitors. hit rate 6.9% among 320,000. Potency, µM (highest dose often 28.7 µM), for inactives: at the top dose activity change, negative = inhibition, most hits filed as inhibitors. P. falciparum luciferase reporter growth, 96 h. AID 504834; note: potency is the fitted concentration of half-maximal effect; % is set by controls: 0 for no effect and ±100 for the full control effect
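P. falciparum expressing integrated firefly luciferase, in erythrocytes at 2% hematocrit, 0.05% parasitemia, incubated with compounds 96 h at 37 C, 5% CO2. Growth inhibition read as loss of luminescence; two-generation exposure targets delayed-death apicoplast inhibitors.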
HCMV inh = inhibitors of human cytomegalovirus; HFF cells, HCMV-luciferase reporter, 72 h; active compounds read low; activity change, negative = inhibition, % at 57.5 µM; hit rate 4.5% among 410,000; AID 1259415; in the data active = activity change below about -60%; inconclusive = no clear call, values can overlap the other calls; inactive = above about -39%; note: % is set by controls: 0 for no effect and ±100 for the full control effect
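Luciferase read-out from HCMV-luciferase-infected HFFs (MOI 1 PFU/cell) 72 h post infection at 37C; compounds added after 16 h cell attachment; activity normalized between buffer-only basal and Salinomycin (10uM) inhibitor controls.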
Pf growth 48h = inhibits P. falciparum growth in the first generation, 48 h. AID 504832. Potency, µM (highest dose often 28.7 µM), without a hit: top-dose activity change, negative = inhibition, usual class: inhibitors. hit rate 5.9% among 310,000. P. falciparum luciferase growth in erythrocytes, 48 h; note: potency is the fitted concentration of half-maximal effect; % is set by controls: 0 for no effect and ±100 for the full control effect
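Compounds are pin-transferred into medium, infected erythrocytes (2% hematocrit, 0.1% parasitemia final) are added, and plates sit one parasite generation at 37 C in 5% CO2. Detection reagent is then added and luminescence measured.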
Cycloheximide cs = affects cycloheximide protein synthesis inhibition readout, counter-screen; cell reporter, cycloheximide protein synthesis inhibition counterscreen; max response, %; hit rate 12% among 300,000; AID 2314; in the data active = max response mostly above about 13%, no sharp cut-off; inactive = mostly below about 14%; note: read at 38.3 µM for the half of the compounds with a filed dose; 0% is about no effect
Active calls of the source: *; i = inactive; ? = inconclusive; · = no result shown; [ ] = another dose, or the depositor's remark. Rows were chosen to be rich in hits. Some 20% of all compounds tested hit in one or more screens of this group. Unless noted, calls come from the whole dose curve; as a rule, active = well fitted inhibition curve with a large enough effect; inconclusive = small, poorly fitted or top-dose-only effect, or another doubt; inactive = no such curve, though single readings can be large or run the other way.

SMILES	Shiga inhibitor	Pf growth 96h	HCMV inh	Pf growth 48h	Cycloheximide cs
Cc1ccc(C)c(NC(=S)NNC(=O)c2cc3c(s2)CCC(C)C3)c1 (configuration not stated)	-7.6	-15.8%	-3.1	18.7%	-0.5
CC1CCCC/C1=N\NC(=S)NCCc1ccccc1 (configuration not stated)	97.6*	-5.0%	-3.1	31.3%	44.1*
COc1ccc(OC)c(NC(=O)c2c(NCc3ccc(C)o3)sc3c2CCCCC3)c1	·	·	-32.6	·	·
COc1ccc(Br)cc1/C=N/N1CCN(Cc2ccccc2)CC1	-3.1	47.2%	-28.6	-10.0%	-1.4
COc1ccc(NC(=O)c2cc(C3CCCCN3C(=O)c3cc(C(C)(C)C)nn3C)on2)c(C)c1 (configuration not stated)	·	·	-7.6	·	·
CN1CCN(c2ccc(Cl)cc2NC(=O)CCN2C(=O)c3ccccc3C2=O)CC1	-7.1	?	101.4	7.5%	10.6
COc1ccc(-c2c(C(C)=O)c(C)nc3sc4c(c23)NC(c2ccccc2)NC4=O)cc1 (configuration not stated)	-12.3	?	-29.4	-4.7%	-2.3
Cc1ccccc1N1CC(C(=O)N2CCCCCC2)CC1=O (configuration not stated)	·	0.6%	-2.6	13.9%	·
OCC1(Cc2ccccc2C(F)(F)F)CCN(Cc2ccc3c(c2)CCO3)CC1	14.9	?	-75.7*	11.7µM*	-1.6
C/C(=N\Nc1nccnc1Cl)c1ccc(O)cc1	28.7*	7.38µM*	92.0	24.1%	25.6*
CNCCCCOc1ccccc1Cc1ccccc1	13.5	16.9µM*	·	13.5µM*	-7.7
Cc1ccc(NC(=O)CC2Sc3ccc(C(F)(F)F)cc3NC2=O)cc1 (configuration not stated)	·	·	-6.2	·	·
CCCCCOc1ccc(C(=O)C(c2ccccc2)N2CCOCC2)cc1 (configuration not stated)	3.8	?	?	?	-4.1
Cn1cnc2cc(NC(=O)c3ccco3)ccc21	78.8*	-1.2%	63.7	201.2%	24.9*
O=c1c2c(nc3n1CCCCC3)sc1c(O)c(Br)ccc12	39.7	·	-16.3	2.5%	16.1*
O=C(Nc1ccccc1N1CCOCC1)c1cc2c(s1)CCCCC2	52.7*	35.2%	-33.6	14.4%	39.7*
CCn1c(=O)cc(OCC(=O)Nc2ccccc2Cl)c2ccccc21	·	·	17.0	·	·
COc1cccc(Nc2cc(C)c3ccccc3n2)c1	66.2*	?	82.4	6.1%	24.8*
Cc1ccc(S(=O)(=O)c2c(N)n(CCCN(C)C)c3nc4ccccc4nc23)cc1	-24.1	?	·	?	-2.2
CN(C)CCCN(C(=O)c1cccs1)c1nc2cc3c(cc2s1)OCO3	40.2	?	38.0	53.3%	17.0*
Cn1c(C(C#N)C(=O)c2ccco2)nc2ccccc21 (configuration not stated)	70.8*	27.1%	220.5	57.2%	34.0*
COc1ccc(CCNC(=O)c2cnc3ccc(C)cn3c2=O)cc1OC	·	·	5.9	·	·
CCc1ccc(NCc2cc3ccc(OC)cc3n(CC(=O)Nc3ccc(C(C)C)cc3)c2=O)cc1	·	·	38.9	·	·
Cc1ccc(NS(=O)(=O)c2ccc(OCC(=O)NCC3CCCO3)cc2)cc1 (configuration not stated)	33.7	9.28µM*	-19.1	-0.7%	-2.7
COc1cc(C(=O)N2CCN(c3ccccc3)CC2)c2ccccc2n1	·	·	-0.1	·	·
SMILES	Shiga inhibitor	Pf growth 96h	HCMV inh	Pf growth 48h	Cycloheximide cs
COc1ccccc1OCCNc1cc(N2CCCCC2)ccc1[N+](=O)[O-]	-3.7	-10.7%	-14.9	1.9%	8.8
CN(C(=O)COC(=O)c1cc([N+](=O)[O-])ccc1Cl)c1ccccc1	-4.4	19.0%	-34.9	7.1%	-3.0
C/C=N\NC(=O)COc1cc(C)ccc1C	-7.9	16.0%	-60.1*	-16.0%	-0.6
O=S(=O)(NCCc1csc(-c2cccc(F)c2)n1)c1cc(F)ccc1F	·	·	-106.5*	·	·
CCC1=C(OC(=O)N(CC)CC)N2C(=O)OC(=NCCc3c[nH]c4ccccc34)[C@]2(C)[C@H]2C1=CC[C@H]1C(=O)NC(=O)[C@H]12	-2.0	?	-32.9	11.7µM*	-2.4
Cc1cccc2c1N(C)C(=O)C2=O	-8.3	11.1%	-17.3	16.6%	4.3
CCOC(=O)C1(CC2CC2)CCN(C(=O)c2cccnc2C)CC1	24.0	-25.7%	21.4	-18.7%	16.9*
O=C(NCCc1ccc(Cl)cc1)c1cc(S(=O)(=O)N2CCCC2)ccc1F	·	·	-24.8	·	·
Cc1ccc(C(=O)N2CCc3ccccc32)cc1C	·	·	55.5	·	·
O=C(c1ccc2c(c1)OCO2)N1CCc2ccccc2C1	55.1*	7.0%	47.7	39.9%	70.4*
CN(C)/C=C/C(=O)c1cccc(Cl)c1	14.8	53.4%	8.9	-2.5%	16.5*
N#Cc1c(C(F)(F)F)cc(-c2cccs2)nc1SCc1ccccc1F	·	·	-6.9	·	·
CCNC(=O)c1ccc2nc(CCc3ccccc3)oc2c1	·	·	44.7	·	·
Cc1ccc(NC(=O)COC(=O)CCNS(=O)(=O)c2ccc(C)c(C)c2)cc1	-4.8	49.6%	8.0	27.0%	-2.0
Cc1nc2nc(-c3ccc(Cl)cc3)[nH]n2c(=O)c1C	37.7*	208.1%	·	143.7%	4.8
O=C(Cc1ccc(Cl)c(Cl)c1)Nc1ccccc1N1CCCC1	17.4	11.7µM*	-22.1	-12.0%	3.1
Cc1ccc(S(=O)(=O)N2CCN(c3cnn(-c4ccccc4)c(=O)c3Cl)CC2)cc1	-6.3	7.1%	-12.2	13.7%	-3.2
CC1CCC(NC(=O)c2nn(C)c3c2CS(=O)(=O)c2ccccc2-3)CC1 (configuration not stated)	6.8	5.3%	-35.8	3.7%	3.7
Cc1c(OCc2ccccc2)c(=O)ccn1Cc1ccc(F)cc1	-3.5	2.33µM*	-24.7	?	-2.5
O=C(NCc1ccccc1)C(c1ccc(F)cc1)N(Cc1ccc2c(c1)OCO2)C(=O)Cn1nnc(-c2cccs2)n1 (configuration not stated)	14.5	89.3%	-13.6	10.4µM*	-1.4
COc1ccc(C2CC(c3ccccc3)=NN2C(=O)CSc2ncccn2)cc1 (configuration not stated)	7.7	?	-25.4	?	-2.8
O=C(NN=Cc1cc(Cl)ccc1[N+](=O)[O-])c1cccc2ccccc12	·	·	5.5	·	·
O=c1[nH]c2ccccc2nc1Cc1ccc([N+](=O)[O-])cc1	-15.8	-5.0%	41.0	9.0%	-4.0
CC(C)Cn1c(N)c(C(=O)COC(=O)/C=C/c2cccs2)c(=O)n(C)c1=O	-11.6	?	-73.1*	?	-1.8
Cc1ccc(Nc2nc(N)nc(CSc3nccn3C)n2)c(C)c1	42.1*	·	43.1	89.3%	17.7*
COc1cc(OC)cc(C(=O)NC(C(=O)NNC(=O)c2ccc(C)cc2)C(C)C)c1 (configuration not stated)	·	21.0%	-15.5	22.2%	·

Compound activity as filed in PubChem.
